# Only some compounds are listed: those with a hit (about 4.8% of all), similar ones and a draw of the others.
# SMARCA2 activ – SMARCA2 (BRM) function activators, primary screen, cell-based, luminescence, high throughput; 370,000 compounds, 1% hits; MG213 cells, MMTV-luciferase reporter, dexamethasone, overnight; activation, % at 9.1 µM; AID 652017, 2013; in the data active means activation above about 7.8%;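 further: 0% = vehicle wells and 100% = reference activator wells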
# ssDAF12 agonist – S. stercoralis DAF-12 nuclear receptor activators, primary screen, cell-based, luminescence, HEK293, GRIP1 co-expression, lit1-tk-luc | HEK293 ssDAF-12/GRIP1 lit1-tk-luc reporter; % of 3 µM dafachronic acid response | activation, % at 6.8 µM | 370,000 compounds, 1% hits;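 active means activation above the mean over all tested compounds plus 3 SD, cut at about 0.9% in these data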;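 further: 0% = DMSO-only wells and 100% = 3 µM delta7-dafachronic acid wells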
# hgDAF12 agonist – H. glycines DAF-12 receptor agonists, primary screen, cell-based, luminescence, HEK293, GAL4 fusion, UAS-luciferase; activation, % at 6.8 µM; 370,000 compounds, 1.8% hits; Nuclear hormone receptor DAF-12 (Heterodera glycines), GAL4 fusion; HEK293 GAL4-hgDAF12 UAS-luciferase reporter, agonist luminescence; normalized to butyrate control;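 active means activation above a cutoff set at the mean of all screened compounds plus 3 SD, cut at about 10% in these data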;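 further: 0% = DMSO wells and 100% = sodium butyrate wells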
# hcDAF12 agonist – H. contortus DAF-12 nuclear receptor activators, primary screen, cell-based, luminescence, HEK293, lit1-tk-luc reporter; 370,000 compounds, 1.4% hits; AID 652067, 2013; activation, % at 6.8 µM; HEK293 hcDAF-12 lit1-tk-luc reporter; 0% DMSO, 100% Δ7-dafachronic acid;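 active means activation above the mean of all tested compounds plus 3 SD, cut at about 5.5% in these data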;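 further: 100% = response to 3 µM Δ7-dafachronic acid high control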
# DAX1 inh-1 – DAX1 (NR0B1) inhibitors on StAR promoter, primary screen, cell-based, luminescence, SF-1 (NR5A1), full-length DAX-1 | AID 652010, 2013 | HEK293T StAR-luciferase reporter, SF-1/DAX-1 repression relief | inhibition, % at 6.8 µM | 370,000 compounds, 1.1% hits;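 active means inhibition above the mean over all tested compounds plus 3 SD, cut at about 3.6% in these data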;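 further: 0% = DAX-1 cells with DMSO and 100% = cells lacking DAX-1 with DMSO; higher inhibition means more luminescence from relief of DAX-1 repression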
# DAX1 inh-2 – DAX1 (NR0B1) inhibitors, primary screen, cell-based, HEK293, Gal4-DAX1, luciferase luminescence; HEK293 Gal4-DAX1 luciferase reporter; 340,000 compounds, 0.99% hits; inhibition, % at 6.75 µM; Nuclear receptor subfamily 0 group B member 1 (Homo sapiens), P51843;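 active means inhibition above the mean over all tested compounds plus 3 SD, cut at about 4.2% in these data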;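 further: 0% = DAX1-transfected cells with DMSO and 100% = empty-vector control cells with DMSO; inhibition shows as a rise in luminescence from relieved DAX1 repression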
# Target sequence (P51843 207-470 limits assumed): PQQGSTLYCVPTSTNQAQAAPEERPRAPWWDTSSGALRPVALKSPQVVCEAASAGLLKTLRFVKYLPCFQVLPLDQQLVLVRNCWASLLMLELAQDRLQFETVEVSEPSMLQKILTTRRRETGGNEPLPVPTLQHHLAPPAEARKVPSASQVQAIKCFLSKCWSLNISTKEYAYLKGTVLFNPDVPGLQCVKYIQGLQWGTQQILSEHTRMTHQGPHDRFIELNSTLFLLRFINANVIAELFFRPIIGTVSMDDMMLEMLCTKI
# * = called active by the depositor; / = no result given.
SMILES,SMARCA2 activ,ssDAF12 agonist,hgDAF12 agonist,hcDAF12 agonist,DAX1 inh-1,DAX1 inh-2
COc1ccccc1/C=C/C=N/NC(=O)c1cccs1,2.2,0.0,9.7,1.6,0.7,7.2*
COc1cc(/C=C(\C#N)C(=O)Nc2cccc(C(=O)O)c2)ccc1OCc1ccc(C)cc1,-1.6,-0.3,8.6,6.5*,0.8,1.1
Cn1c(=O)c2cc(NC(=O)NCc3ccccc3)ccc2n1C/C=C/c1ccccc1,0.9,-0.8,10.6*,1.1,1.3,/
CC(=O)Cn1nnc2sc(-c3ccccc3)cc2c1=O,4.6,-0.1,12.8*,4.6,2.7,3.6
COc1ccc(NC(=O)C2CC(=O)NC3=C2C(=O)CC(C)(C)C3)cc1 (centres undefined),-3.1,-2.2,-1.1,-0.5,-0.2,-0.7
CC1(C)OC(=O)C2=C(CC(CCc3ccccc3)OC2c2ccc(F)cc2)O1 (centres undefined),-3.7,-1.2,-1.2,-0.9,-0.6,/
Cc1c(NC(=S)NC(=O)C(c2ccccc2)c2ccccc2)cccc1C(=O)O,-2.1,-1.5,-3.4,-0.8,0.1,-2.0
O=C(N/N=C/c1ccc(OC(F)F)cc1)C1=COCCO1,3.3,0.2,11.1*,4.0,4.1*,4.9*
COc1cccc(N2CCN(c3ccc(N4C(=O)CCC4=O)cc3[N+](=O)[O-])CC2)c1,-0.1,-1.3,1.9,-1.3,-0.7,6.6*
COc1ccc(C(=O)OCC(=O)N2C(C)CCCC2C)cc1S(=O)(=O)N1CCOCC1 (centres undefined),-2.0,-1.4,0.3,-2.7,0.3,1.7
CC(C)(C)NC(=O)C(=O)N/N=C/c1ccc(Br)cc1,2.8,-1.3,3.8,-0.3,-0.1,1.2
CCCNC(=O)CCn1nc(-c2ccc(Cl)cc2)c2ccccc2c1=O,-2.3,-2.0,4.4,-1.6,0.1,5.4*
O=C(NCCSc1ccccc1)c1ccccc1,0.6,0.2,11.6*,4.8,3.3,2.7
COc1ccc(/C=c2\sc3nc(-c4ccccc4OC)nn3c2=O)c(OC)c1,-1.1,0.9*,2.4,3.5,-0.4,-0.4
O=C(Nc1ncc(Cc2ccccc2)s1)C1COc2ccccc2O1 (centres undefined),2.5,0.2,10.8*,2.5,4.2*,2.7
CS(=O)(=O)N1N=C(c2ccc(Br)cc2)CC1c1ccc2c(c1)OCO2 (centres undefined),/,/,/,/,/,2.3
O=C(COc1coc(CN2CCc3ccccc3C2)cc1=O)Nc1ccc(F)cc1,-1.7,0.5,-0.4,0.4,-0.8,0.8
COc1ccc(-c2cc(C(=O)N3CCN(C(c4ccccc4)c4ccccc4)CC3)no2)cc1,/,/,/,/,/,0.4
COc1ccc2cc(-c3cc(C(=O)OCC(=O)NC4CCS(=O)(=O)C4)c4ccccc4n3)ccc2c1 (centres undefined),3.3,0.4,15.4*,4.4,4.4*,-0.8
COc1ccc(Br)c(-c2nnc(CS(=O)(=O)c3ccccc3)o2)c1,3.0,-0.6,11.1*,0.5,0.8,0.1
Cc1cccc(-n2ncc3c(NCc4cccs4)ncnc32)c1,3.2,1.2*,8.5,1.1,1.9,0.3
CCOC(=O)c1c(C)nc2ccc(C)cn12,2.3,-1.1,2.4,-0.9,-0.3,1.8
CC(=O)c1ccc(OCC(=O)N(CCC2=CCCCC2)c2c(N)n(Cc3ccccc3)c(=O)[nH]c2=O)cc1,-0.2,-1.1,4.3,-1.5,0.3,1.1
Cc1cc(C)n(Cc2ccccc2)c(=O)c1S(=O)(=O)c1ccccc1,0.0,-1.0,1.1,-0.1,-0.4,0.8
Cc1ccc(NC(=O)c2cc(C)no2)cc1,4.4,-1.1,3.9,1.1,0.9,-0.3
SMILES,SMARCA2 activ,ssDAF12 agonist,hgDAF12 agonist,hcDAF12 agonist,DAX1 inh-1,DAX1 inh-2
Cc1nn(C)c(C)c1CNC(=O)Nc1cccc(Cl)c1,7.0,-0.1,11.0*,1.7,4.0*,2.0
COc1ccc(CCNC(=O)C/C(C)=N/NC(=O)c2cnccn2)cc1,2.8,-0.9,4.9,2.5,4.2*,0.8
CNc1cncc(-c2ccc(OC)c(OC)c2)n1,6.4,3.4*,10.9*,-0.6,0.9,/
CCCc1nc2c(C)cc(Br)cn2c1Cc1ccc(OC)cc1C,-3.9,-0.5,1.0,0.1,0.2,/
O=C(O)c1ccc(N/N=C/c2cccc3nccnc23)cc1,3.4,-0.9,5.2,0.7,1.1,2.1
O=C(O)c1ccc2c(c1)C(=O)N(CCc1c[nH]c3ccccc13)C2=O,0.7,0.5,2.5,5.8*,0.5,0.8
O=C(O)c1ccc2c(c1)S(=O)(=O)N=C1CCCCCN12,-2.0,-0.7,-1.9,-1.8,-0.5,5.1*
Cc1c(NC(=O)CSc2nccn2C)c(=O)n(-c2ccccc2)n1C,0.1,-0.8,0.1,0.0,-0.1,-0.7
O=C(NCc1cccnc1)c1ccc2c(c1)N(Cc1ccccc1)CCS2,-0.5,-1.0,-1.0,-2.8,1.4,6.0*
COc1ccccc1Cc1c(-c2cccc(Br)c2)nc2ccc(Br)cn12,7.9*,0.4,8.8,3.6,3.5,/
Cc1ccc(CC(=O)Nc2cccc(C)n2)cc1,1.7,1.9*,4.6,3.2,1.7,2.1
COc1ccc(C(=O)C2CCCN(Cc3cccn3-c3cccnc3)C2)cc1OC (centres undefined),-2.8,-1.6,-2.3,-0.6,0.0,-0.3
O=C1C2CC=C(Cl)CC2C(=O)N1CCc1c[nH]c2ccccc12 (centres undefined),1.0,1.2*,3.4,4.0,1.0,1.6
Cc1ccc(C(=O)N/N=C/c2c[nH]c3ccccc23)o1,-0.7,0.0,7.1,6.4*,0.1,0.0
O=C(N/N=C\c1cc(Br)cs1)c1ccncc1,2.2,-0.7,0.6,0.4,0.2,1.1
COCCNC(=O)CN(Cc1ccc(F)cc1)C(=O)CCC(=O)Nc1nccs1,-4.2,-0.8,-3.6,-0.3,-0.2,4.2*
CCc1ccc(Nc2ccc(C(N)=O)cc2[N+](=O)[O-])cc1,-1.5,-1.7,-2.1,-0.6,-1.1,-0.8
CCC(CC)C(=O)Nc1cccc(/C(C)=N\NC(=O)c2ccc(C)s2)c1,-0.3,-0.9,2.4,0.2,0.3,0.6
COc1ccc2nc(SCC(=O)N3CC(=O)Nc4ccccc43)c(C#N)cc2c1,2.8,-1.1,-2.6,-1.9,-2.1,-2.4
O=C1NCCOC(=O)[C@@H](Cc2ccc(F)cc2)CC/C=C/C[C@@H]1CC(=O)N(CCO)Cc1ccccc1,-1.0,-1.4,-1.3,-2.0,-0.8,-0.2
COc1cc(C(c2sc3nc(C)nn3c2O)N2CC(C)OC(C)C2)cc(OC)c1OC (centres undefined),1.3,-1.1,0.4,2.4,-0.4,2.1
COc1ccc2c(c1)c(-c1csc(N)n1)c(C)n2C,-0.6,0.1,3.9,3.7,0.3,0.0
Cc1ccc(C(=O)OCc2nc3ccccc3s2)o1,2.1,0.4,8.3,5.8*,3.2,0.3

# Source: PubChem
